# Experimental data taken from PubChem BioAssay.
# Unmarked numbers belong to inactive results. Some of the results follow. The source made the active and inactive calls.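 How the source made its calls, unless noted: active means mean inhibition over 43.08%, the solvent-only control mean plus 3 SD; inactive means the rest.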
# Experiments:
# [1] = molecular target: Nuclear receptor coactivator 3 (Homo sapiens) (UniProt Q9Y6Q9); assay: SRC3 coactivator transcriptional activity inhibitors, confirmation, cell-based, luminescence, quadruplicate (AID 588792); settings: HEK293 GAL4-SRC3 luciferase reporter, at 3.6 µM, hits give high values;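 further: 0% = DMSO treated cells and 100% = gossypol at 36 µM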
# Nuclear receptor coactivator 3 (Homo sapiens), sequence (Q9Y6Q9 whole entry, looked up, the tested form may be a part): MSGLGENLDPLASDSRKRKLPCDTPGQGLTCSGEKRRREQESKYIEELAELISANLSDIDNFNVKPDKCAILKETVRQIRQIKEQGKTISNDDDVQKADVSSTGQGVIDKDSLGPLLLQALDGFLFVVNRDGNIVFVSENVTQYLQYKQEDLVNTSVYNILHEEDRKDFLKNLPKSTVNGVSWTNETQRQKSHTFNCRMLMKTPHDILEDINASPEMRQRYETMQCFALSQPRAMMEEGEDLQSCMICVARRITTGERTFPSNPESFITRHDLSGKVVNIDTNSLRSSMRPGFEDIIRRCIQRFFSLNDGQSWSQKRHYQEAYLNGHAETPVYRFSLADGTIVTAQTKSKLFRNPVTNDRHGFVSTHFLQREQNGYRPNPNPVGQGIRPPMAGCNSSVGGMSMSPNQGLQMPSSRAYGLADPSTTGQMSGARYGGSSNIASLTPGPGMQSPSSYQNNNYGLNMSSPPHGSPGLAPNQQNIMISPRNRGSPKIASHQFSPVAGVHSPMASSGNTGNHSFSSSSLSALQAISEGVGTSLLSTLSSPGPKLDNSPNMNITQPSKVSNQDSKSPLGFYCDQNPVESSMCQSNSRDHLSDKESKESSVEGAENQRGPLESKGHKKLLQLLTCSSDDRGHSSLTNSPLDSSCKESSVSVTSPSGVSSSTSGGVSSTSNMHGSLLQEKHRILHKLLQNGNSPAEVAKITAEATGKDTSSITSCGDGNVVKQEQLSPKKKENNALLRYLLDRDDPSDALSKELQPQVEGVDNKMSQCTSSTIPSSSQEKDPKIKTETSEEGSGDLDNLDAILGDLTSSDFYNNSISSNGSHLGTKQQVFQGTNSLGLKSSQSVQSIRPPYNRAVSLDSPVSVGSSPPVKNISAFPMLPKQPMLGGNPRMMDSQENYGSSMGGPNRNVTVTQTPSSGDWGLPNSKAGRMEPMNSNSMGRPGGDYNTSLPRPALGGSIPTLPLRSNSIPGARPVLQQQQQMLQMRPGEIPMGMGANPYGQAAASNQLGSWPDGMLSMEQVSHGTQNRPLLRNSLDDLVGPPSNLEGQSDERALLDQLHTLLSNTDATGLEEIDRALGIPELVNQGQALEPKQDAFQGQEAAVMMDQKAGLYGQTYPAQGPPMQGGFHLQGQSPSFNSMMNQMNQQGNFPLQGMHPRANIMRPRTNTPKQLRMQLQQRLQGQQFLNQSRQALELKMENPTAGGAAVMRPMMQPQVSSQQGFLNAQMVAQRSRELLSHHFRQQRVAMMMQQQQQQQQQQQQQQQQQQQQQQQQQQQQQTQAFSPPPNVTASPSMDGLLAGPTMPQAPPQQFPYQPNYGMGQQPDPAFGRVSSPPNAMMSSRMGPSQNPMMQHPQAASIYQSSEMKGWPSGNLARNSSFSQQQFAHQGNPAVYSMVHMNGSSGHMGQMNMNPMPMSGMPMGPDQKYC
# [2] = system: transactivating tegument protein VP16 (Human herpesvirus 1), Gal4-VP16 luciferase reporter; assay: VP16 transactivation inhibitors, counter-screen for SRC3 inhibitor project, cell-based, luminescence, high throughput (AID 588794; in the data active means inhibition above about 30%); settings: mammalian cells, VP16-driven luciferase reporter luminescence; at 3.6 µM; hits give high values
# [3] = system: transactivating tegument protein VP16 (Human herpesvirus 1); assay: VP16 transactivation reporter inhibitors, counter-screen for SRC2 inhibitor project, cell-based, luminescence, single concentration (AID 652007; in the data active means inhibition above about 36%); settings: cell-based VP16 transactivation luciferase reporter, at 8.9 µM, hits give high values
# [4] = molecular target: Nuclear receptor coactivator 2 (Homo sapiens) (UniProt Q15596); assay: SRC2 coactivator transcriptional activity inhibitors, confirmation, cell-based, luminescence, HEK293, triplicate (AID 652008;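 active means mean inhibition above 46.5%, the solvent-only control mean plus 3 SD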;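 further: 0% = DMSO-treated cells and 100% = Gossypol at 36 µM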); settings: HEK293 GAL4-SRC2 luciferase reporter, at 8.9 µM, hits give high values
# Nuclear receptor coactivator 2 (Homo sapiens), sequence (Q15596 whole entry, looked up, the tested form may be a part): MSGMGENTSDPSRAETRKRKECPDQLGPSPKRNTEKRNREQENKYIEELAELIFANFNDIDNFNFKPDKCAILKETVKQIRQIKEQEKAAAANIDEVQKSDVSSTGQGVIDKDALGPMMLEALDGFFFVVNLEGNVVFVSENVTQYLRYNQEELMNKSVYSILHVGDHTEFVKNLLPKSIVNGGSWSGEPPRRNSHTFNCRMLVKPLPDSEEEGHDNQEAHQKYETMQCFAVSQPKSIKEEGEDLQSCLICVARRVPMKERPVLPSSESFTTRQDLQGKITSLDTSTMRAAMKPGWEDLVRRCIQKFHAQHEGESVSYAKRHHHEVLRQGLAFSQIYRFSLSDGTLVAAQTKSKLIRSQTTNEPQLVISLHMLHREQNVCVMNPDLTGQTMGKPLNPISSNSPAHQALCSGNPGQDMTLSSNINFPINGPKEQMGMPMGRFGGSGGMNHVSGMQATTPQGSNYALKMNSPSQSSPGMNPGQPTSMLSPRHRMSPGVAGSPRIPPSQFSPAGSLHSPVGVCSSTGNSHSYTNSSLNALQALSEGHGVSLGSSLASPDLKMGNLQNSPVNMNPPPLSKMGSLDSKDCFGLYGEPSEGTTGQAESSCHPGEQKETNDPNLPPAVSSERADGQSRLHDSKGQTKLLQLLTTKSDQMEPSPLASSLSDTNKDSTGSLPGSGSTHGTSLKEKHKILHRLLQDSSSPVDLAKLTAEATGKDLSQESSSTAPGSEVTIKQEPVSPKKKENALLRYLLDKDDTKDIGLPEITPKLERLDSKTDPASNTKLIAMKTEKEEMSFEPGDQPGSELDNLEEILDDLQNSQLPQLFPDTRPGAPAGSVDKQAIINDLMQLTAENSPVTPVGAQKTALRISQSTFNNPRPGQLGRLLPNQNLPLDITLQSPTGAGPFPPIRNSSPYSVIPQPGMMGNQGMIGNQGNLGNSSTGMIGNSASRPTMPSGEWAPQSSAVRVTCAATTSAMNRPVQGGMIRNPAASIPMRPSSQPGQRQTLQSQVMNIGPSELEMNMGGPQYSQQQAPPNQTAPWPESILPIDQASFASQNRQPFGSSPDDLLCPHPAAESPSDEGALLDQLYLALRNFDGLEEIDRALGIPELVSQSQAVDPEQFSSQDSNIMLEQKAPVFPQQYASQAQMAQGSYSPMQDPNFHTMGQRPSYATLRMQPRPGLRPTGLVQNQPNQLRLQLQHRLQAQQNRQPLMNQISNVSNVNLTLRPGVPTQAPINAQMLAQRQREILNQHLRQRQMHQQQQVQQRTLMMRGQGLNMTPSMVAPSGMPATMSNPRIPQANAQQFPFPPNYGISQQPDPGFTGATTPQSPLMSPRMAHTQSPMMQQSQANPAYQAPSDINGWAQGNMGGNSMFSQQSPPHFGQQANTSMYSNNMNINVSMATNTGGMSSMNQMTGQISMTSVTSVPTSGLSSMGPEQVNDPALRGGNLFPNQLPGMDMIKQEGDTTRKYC
# [5] = molecular target: Nuclear receptor coactivator 1 (Homo sapiens) (UniProt Q15788); assay: SRC1 coactivator transcriptional activity inhibitors, confirmation, cell-based, luminescence, quadruplicate (AID 588820;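 active means mean inhibition above 46.68%, the untreated control wells mean plus 3 SD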;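 further: 0% = DMSO wells and 100% = gossypol 36 µM treated wells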); settings: HEK293 GAL4-SRC1 luciferase reporter, at 3.6 µM, hits give high values
# Nuclear receptor coactivator 1 (Homo sapiens), sequence (Q15788 whole entry, looked up, the tested form may be a part): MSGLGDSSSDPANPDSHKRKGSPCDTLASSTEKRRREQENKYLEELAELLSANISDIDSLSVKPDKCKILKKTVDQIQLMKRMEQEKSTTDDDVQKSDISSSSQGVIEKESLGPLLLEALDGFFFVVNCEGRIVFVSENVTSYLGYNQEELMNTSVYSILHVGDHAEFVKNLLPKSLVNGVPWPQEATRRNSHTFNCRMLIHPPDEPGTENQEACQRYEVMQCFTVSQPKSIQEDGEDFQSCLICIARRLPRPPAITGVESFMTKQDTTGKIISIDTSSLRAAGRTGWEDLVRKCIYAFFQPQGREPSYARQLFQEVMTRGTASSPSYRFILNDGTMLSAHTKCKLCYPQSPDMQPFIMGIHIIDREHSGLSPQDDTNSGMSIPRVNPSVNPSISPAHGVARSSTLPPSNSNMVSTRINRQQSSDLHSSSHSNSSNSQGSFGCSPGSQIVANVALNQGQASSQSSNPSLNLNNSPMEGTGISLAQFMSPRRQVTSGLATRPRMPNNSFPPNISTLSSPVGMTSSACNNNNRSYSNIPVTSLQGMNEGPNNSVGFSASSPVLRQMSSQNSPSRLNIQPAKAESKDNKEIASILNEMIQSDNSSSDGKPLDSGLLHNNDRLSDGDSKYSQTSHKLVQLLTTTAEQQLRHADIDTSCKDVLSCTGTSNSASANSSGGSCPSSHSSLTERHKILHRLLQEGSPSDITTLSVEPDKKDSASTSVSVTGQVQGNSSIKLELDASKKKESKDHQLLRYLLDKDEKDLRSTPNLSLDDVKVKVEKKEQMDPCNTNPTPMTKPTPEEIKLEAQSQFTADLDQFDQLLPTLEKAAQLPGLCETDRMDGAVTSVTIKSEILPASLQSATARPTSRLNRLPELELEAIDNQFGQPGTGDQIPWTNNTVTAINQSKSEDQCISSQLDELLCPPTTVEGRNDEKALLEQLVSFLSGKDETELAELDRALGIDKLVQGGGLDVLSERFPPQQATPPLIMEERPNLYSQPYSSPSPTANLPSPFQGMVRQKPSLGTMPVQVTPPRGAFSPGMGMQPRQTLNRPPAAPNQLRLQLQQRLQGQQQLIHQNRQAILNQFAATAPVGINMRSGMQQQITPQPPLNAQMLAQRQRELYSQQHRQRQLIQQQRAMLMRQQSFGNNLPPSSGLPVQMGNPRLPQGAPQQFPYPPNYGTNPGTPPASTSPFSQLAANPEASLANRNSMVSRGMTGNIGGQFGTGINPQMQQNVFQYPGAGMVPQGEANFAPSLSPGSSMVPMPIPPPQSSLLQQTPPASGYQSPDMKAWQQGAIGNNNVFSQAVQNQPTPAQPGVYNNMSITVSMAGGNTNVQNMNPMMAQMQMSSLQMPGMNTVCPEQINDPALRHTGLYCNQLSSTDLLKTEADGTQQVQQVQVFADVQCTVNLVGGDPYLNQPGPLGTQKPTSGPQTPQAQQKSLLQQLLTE
# [6] = VP16 transactivation inhibitors, counter-screen for SRC1 inhibitor project, cell-based, luminescence, high throughput (AID 588824; in the data active means inhibition above about 25%); settings: cell-based VP16 transactivation luciferase luminescence; at 3.6 µM; hits give high values
# [7] = molecular target: Galanin receptor type 2 (Homo sapiens) (UniProt O43603); assay: GALR2 antagonists, retest of hits, confirmation, cell-based (AID 866; in the data active means inhibition above about 27%;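 further: cells stimulated with galanin at about its EC80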); settings: GALR2-expressing cells, antagonist mode, at 4 µM, hits give high values
# Galanin receptor type 2 (Homo sapiens), sequence (O43603 whole entry, looked up): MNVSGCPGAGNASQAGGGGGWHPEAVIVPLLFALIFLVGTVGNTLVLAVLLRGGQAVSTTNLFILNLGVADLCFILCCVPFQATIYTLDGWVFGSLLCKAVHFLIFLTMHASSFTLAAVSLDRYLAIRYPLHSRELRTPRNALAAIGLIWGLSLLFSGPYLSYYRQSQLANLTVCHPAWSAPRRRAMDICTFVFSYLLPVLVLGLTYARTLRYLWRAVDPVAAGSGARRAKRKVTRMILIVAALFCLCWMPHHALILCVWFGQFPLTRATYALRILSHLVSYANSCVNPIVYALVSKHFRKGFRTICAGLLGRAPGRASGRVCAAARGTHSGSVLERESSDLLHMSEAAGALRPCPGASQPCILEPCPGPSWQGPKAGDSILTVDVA
# [8] = inhibitors of NFAT-driven beta-lactamase reporter, confirmation, counter-screen for GALR2 antagonist project, CHO NFAT-bla cells, FRET readout (AID 867;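 active means inhibition above the mean inhibition across tested compounds plus 3 SD, cut at about 27% in these data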;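 further: 0% = 500 nM thapsigargin stimulated wells and 100% = unstimulated BSA only wells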); settings: thapsigargin-stimulated, at 4.2 µM, hits give high values
# [9] = Gal4-VP16 luciferase reporter inhibitors, counter-screen for COUP-TFII antagonist project, cell-based, luminescence, HEK293 (AID 687007; in the data active means inhibition above about 13%); settings: at 8.5 µM, hits give high values
# [10] = molecular target: COUP transcription factor 2 (Homo sapiens) (UniProt P24468); assay: NR2F2 transcriptional activity inhibitors, confirmation, cell-based, luciferase reporter, HEK293, triplicate (AID 687008;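 active means mean inhibition over three repeats above a set limit taken from the earlier primary screen, cut at about 38% in these data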;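 further: 100% = cells given the luciferase reporter alone without the COUP-TF2 vector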); settings: HEK293 NGFI-A luciferase reporter, luminescence; at 8.5 µM; hits give high values
# COUP transcription factor 2 (Homo sapiens), sequence (P24468 whole entry, looked up): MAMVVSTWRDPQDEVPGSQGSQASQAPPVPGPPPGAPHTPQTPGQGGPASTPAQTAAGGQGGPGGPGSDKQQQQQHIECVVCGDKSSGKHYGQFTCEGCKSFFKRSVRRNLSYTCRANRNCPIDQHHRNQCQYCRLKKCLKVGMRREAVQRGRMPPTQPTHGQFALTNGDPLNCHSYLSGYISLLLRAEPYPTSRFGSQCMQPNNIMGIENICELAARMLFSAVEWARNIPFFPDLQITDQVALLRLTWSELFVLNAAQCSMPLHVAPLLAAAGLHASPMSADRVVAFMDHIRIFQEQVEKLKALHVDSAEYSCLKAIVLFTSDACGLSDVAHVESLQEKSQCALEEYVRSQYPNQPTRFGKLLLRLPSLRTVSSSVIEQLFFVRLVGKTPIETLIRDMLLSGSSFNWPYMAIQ
smiles,measurement,setting,value
Cc1nn(C)cc1C(C)NC(=O)c1cc(COc2cccc3cnccc23)on1 (centres undefined),inhibition,[1],18.6%
same,inhibition,[2],24.9%
same,inhibition,[3],-5.71%
same,inhibition,[4],33.3%
CCOc1ccc(C(=O)C(CCC(CN(C)C)C(=O)c2ccc(OCC)cc2)CN(C)C)cc1 (centres undefined),inhibition,[1],-1.23%
same,inhibition,[2],34.5% (active)
same,inhibition,[3],42.6% (active)
same,inhibition,[4],54.2% (active)
CCOC(=O)c1c(C)nn(-c2ccc(NC(=O)/C=C/C(=O)O)cc2)c1C,inhibition,[1],10.7%
same,inhibition,[2],-2.88%
same,inhibition,[3],8.16%
same,inhibition,[4],62.7% (active)
CCOc1ccc(CSC(=N)N)cc1Cl,inhibition,[5],-21.1%
same,inhibition,[6],9.52%
COc1cccc(F)c1C(C[N+](=O)[O-])c1c(N)n(C)c(=O)n(C)c1=O (centres undefined),inhibition,[1],42.5%
same,inhibition,[2],24.4%
same,inhibition,[3],14.7%
same,inhibition,[4],28.2%
Cc1ccc(-n2nnnc2Sc2ccc(S(=O)(=O)NCCN(C)C)cc2[N+](=O)[O-])cc1,inhibition,[1],33.8%
same,inhibition,[2],35.9% (active)
same,inhibition,[3],18.6%
same,inhibition,[4],31.4%
Cc1nnnn1/C(=C\c1ccccc1)C(=O)OCC(=O)N1CC2(C)CC1CC(C)(C)C2 (centres undefined),inhibition,[7],39% (active)
same,inhibition,[8],16.1%
same,inhibition,[1],22.4%
same,inhibition,[2],44% (active)
CC1CCN(c2ccc(-c3cccs3)nn2)CC1,inhibition,[1],22.9%
same,inhibition,[2],9.04%
same,inhibition,[3],34.7%
same,inhibition,[4],47.3% (active)
O=C(NC(CSCc1ccccc1)C(=O)N/N=C/c1ccc(O)cc1O)c1ccc([N+](=O)[O-])cc1 (centres undefined),inhibition,[1],31.7%
same,inhibition,[2],34.8% (active)
same,inhibition,[3],-26.8%
same,inhibition,[4],8.58%
CCCN(CCC)CCCNC(=O)c1cn(C)c2ccc(S(=O)(=O)N(C)C3CCCCC3)cc2c1=O,inhibition,[5],-13.7%
same,inhibition,[6],-9.68%
Cc1ccc(S(=O)(=O)Nc2c(NC3CCCCC3)c3ccccc3oc2=O)c(C)c1,inhibition,[5],15.7%
same,inhibition,[6],13.5%
O=C(N[C@@H](Cc1ccccc1)C(=O)CCl)OCc1ccccc1,inhibition,[1],31.5%
same,inhibition,[2],40.4% (active)
same,inhibition,[3],64.2% (active)
same,inhibition,[4],69.3% (active)
Cc1ccc(C)c(N2CCN(C(=O)CCCCCn3c(=S)[nH]c4ccc(N5CCOCC5)cc4c3=O)CC2)c1,inhibition,[1],60.6% (active)
same,inhibition,[2],73.1% (active)
same,inhibition,[3],69.7% (active)
same,inhibition,[4],60.8% (active)
same,inhibition,[9],15% (active)
same,inhibition,[10],90% (active)
Cc1ccc(S(=O)(=O)NNC2=NS(=O)(=O)c3ccccc32)c(C)c1,inhibition,[5],-17.6%
same,inhibition,[6],-7.56%
O=C(Nc1sc2c(c1C(=O)NCCCO)CCCC2)c1ccccc1,inhibition,[5],-30.3%
same,inhibition,[6],-14.6%
O=C(Nc1cc(Cl)ccc1N1CCOCC1)c1ccco1,inhibition,[5],1.28%
same,inhibition,[6],-5.91%
O=C(Nc1ccccc1)NN(C(=O)CCl)c1ccccc1,inhibition,[1],-0.31%
same,inhibition,[2],13.4%
same,inhibition,[3],32.9%
same,inhibition,[4],56.9% (active)
CCOc1cccc(/C=N/NC(=O)c2cccnc2)c1O,inhibition,[5],17.4%
same,inhibition,[6],9.63%
O=C(NC1CCCCC1)C(c1ccc(F)cc1)N(Cc1ccco1)C(=O)c1csnn1 (centres undefined),inhibition,[5],-14.3%
same,inhibition,[6],-0.45%
CCCCN(CC)Cc1ccc(CNC(=S)Nc2ccc(C)cc2Cl)o1,inhibition,[1],14.2%
same,inhibition,[2],-5.53%
same,inhibition,[3],12.7%
same,inhibition,[4],30.4%
CC(=O)NC(c1cccs1)c1cc(F)c2cccnc2c1O (centres undefined),inhibition,[5],14.3%
same,inhibition,[6],15.3%
Cc1cc(NC(=O)CN2CCN(S(=O)(=O)c3ccc4ccccc4c3)CC2)no1,inhibition,[5],-3.08%
same,inhibition,[6],-1.04%
O=C(c1ccc(F)cc1)C(CN1CCOCC1)c1ccccc1 (centres undefined),inhibition,[1],44.1% (active)
same,inhibition,[2],55.9% (active)
same,inhibition,[3],35%
same,inhibition,[4],82.6% (active)
CC(=O)CSc1ccc(-c2nc3cc(C)c(C)cc3[nH]2)cn1,inhibition,[1],22.4%
same,inhibition,[2],3.79%
same,inhibition,[3],10.4%
same,inhibition,[4],78.8% (active)
Cc1ccc(-n2c(C)cc(C(=O)COc3cccnc3[N+](=O)[O-])c2C)cc1,inhibition,[1],34.5%
same,inhibition,[2],-10.3%
same,inhibition,[3],-23%
same,inhibition,[4],64% (active)
COCCN1C2=C(C(=O)CC(C)(C)C2)C(c2ccc(OC)c(OC)c2)C2=C1CC(C)(C)CC2=O,inhibition,[5],-10.8%
same,inhibition,[6],12%
